Screening data (PubChem BioAssay)
Only some compounds are listed: those with a hit (about 2.9% of all), similar ones and a draw of the others.
FH mod = Identification of activators of human fumarate hydratase by quantitative high-throughput screening; Fumarate hydratase, mitochondrial (Homo sapiens), P07954; FH coupled MDH/diaphorase resazurin fluorescence, 15 min; AID 1347055, 2019; 54,000 compounds, 0.22% hits; Potency, µM (top dose mostly 79.9 µM), without a hit: top-dose activity change, negative = inhibition, usual class: inhibitors; note: potency is the fitted concentration of half-maximal effect; % is set by controls: 0 for no effect and ±100 for the full control effect; the screen sought activators but most active calls are inhibition curves; nearly all actives have a fitted effect of over 45% in size
SKOV3 invasion = inhibitors of ovarian cancer cell adhesion and invasion in omental model; AID 1963576; SKOV3ip1-GFP adhesion/invasion on 3D omental model, fluorescence; 46,000 compounds, 0.1% hits; Potency, µM (doses to about 45.8 µM), for the others: at the top dose activity change, negative = inhibition, most hits filed as inhibitors;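 note: potency is the fitted concentration of half-maximal effect; plate controls were DMSO wells for no effect and tomatine positive control wells for full effect; nearly all actives have a fitted effect of over 65% in size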
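Primary human omental fibroblast/mesothelial 3D culture pre-formed 48 h. SKOV3ip1-GFP cells added with compounds (0.36-46 umol/L), incubated 2 h RT/16 h 37 C, fixed; GFP cells quantified at 488/509 nm.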
GALC G270D act = enhancers of human galactocerebrosidase G270D mutant activity in cells; 145M-Twi-hGALC-G270D cells (Twitcher mouse brain line with human GALC G270D), HMU-beta-Gal fluorescence, 48 h; 45,000 compounds, 0.1% hits; Potency, µM (highest dose often 57.5 µM), most hits filed as activators; note: potency is the fitted concentration of half-maximal effect; 0% is about no effect; nearly all actives have a fitted effect of over 65% in size
Target sequence (P54803 whole entry G286D): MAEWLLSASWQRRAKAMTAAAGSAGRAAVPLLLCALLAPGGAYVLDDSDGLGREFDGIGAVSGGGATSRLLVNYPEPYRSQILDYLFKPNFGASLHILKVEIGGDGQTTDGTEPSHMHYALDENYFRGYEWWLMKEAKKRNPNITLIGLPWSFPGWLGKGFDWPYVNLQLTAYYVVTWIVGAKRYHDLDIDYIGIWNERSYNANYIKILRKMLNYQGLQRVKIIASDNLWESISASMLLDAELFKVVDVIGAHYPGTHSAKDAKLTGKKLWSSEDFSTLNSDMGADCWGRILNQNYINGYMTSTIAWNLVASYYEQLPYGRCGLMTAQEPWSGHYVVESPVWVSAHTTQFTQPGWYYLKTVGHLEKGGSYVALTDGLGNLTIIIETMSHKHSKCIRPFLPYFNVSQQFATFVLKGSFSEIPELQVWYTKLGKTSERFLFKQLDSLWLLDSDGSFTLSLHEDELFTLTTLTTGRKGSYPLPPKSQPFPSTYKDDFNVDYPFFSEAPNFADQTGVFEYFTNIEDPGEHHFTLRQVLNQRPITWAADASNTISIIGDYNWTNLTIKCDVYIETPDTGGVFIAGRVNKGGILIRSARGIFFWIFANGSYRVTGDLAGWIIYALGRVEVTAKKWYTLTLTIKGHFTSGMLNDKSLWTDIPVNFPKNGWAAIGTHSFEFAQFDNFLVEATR
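Brain-derived Twitcher mouse 145M-Twi cells stably expressing human GALC-G270D or wild-type GALC, treated live, then residual GALC activity read by fluorescence of HMU-b-Gal substrate (0.1 mM final) in citrate-phosphate buffer pH 5.2 with sodium taurocholate. Signal increase indicates enhancement.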
DRV1 agonist = GPR32 (DRV1) agonism, beta-arrestin recruitment. O75388. CHO-K1 GPR32 beta-arrestin PathHunter luminescence, 90 min; zero percent set by DMSO-only wells. activation, % at 76.9 µM. 48,000 compounds, 2.5% hits. AID 1346428;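 active = activation of at least 60% and not above a set upper limit, about 1 call in 100 departs from these limits; inconclusive = activation of 40% to 60%, or above that upper limit; inactive = activation under 40%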; note: 0% is about no effect
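Beta-arrestin recruitment read-out: luminescence from complemented beta-Gal in CHO-K1 GPR32 PathHunter cells, measured 1 h after detection reagent at ambient temperature following 90 min compound exposure at 37 °C; DMSO served as basal (EC0) control.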
Numbers without * were called inactive; i = inactive; ? = inconclusive; / = no result shown; [ ] = another dose, or the depositor's remark. Unless noted, calls come from the whole dose curve; as a rule, active = well fitted curve in the direction sought with a large enough effect; inconclusive = small, poorly fitted or top-dose-only effect, or another doubt; inactive = no such curve, though single readings can be large; an effect the other way counts as inactive or inconclusive.

SMILES	FH mod	SKOV3 invasion	GALC G270D act	DRV1 agonist
COc1ccc(/C=C2\COc3ccc(C)cc3C2=O)cc1O	-22%[53.3 µM]	/	/	/
COc1ccc(Cl)cc1NC(=O)Cn1nnc(C(=O)NCc2ccc3c(c2)OCO3)c1N	0%	-4%	i	112*
CSc1ccc(CCNC(=O)CCc2c(C)nc3cc(-c4ccccc4)nn3c2C)cc1	1%	-4%	i	-4
Cc1ccc(NS(=O)(=O)c2ccc3nc(-c4ccccc4)[nH]c3c2)c(Br)c1	-3%	3%	i	?
Cc1ccc2nc3c(cc(C(=O)NC4CCCC4)c(=N)n3C(C)C)c(=O)n2c1	-15%	-3%	i	-6
Cc1ccc(NC(=O)C2CCN(S(=O)(=O)c3cccc4nsnc34)CC2)cc1F	-35%	-12%	i	93*
Cc1cc(Nc2nn(-c3ccccc3)c(=O)c3ccccc23)n[nH]1	4%	/	/	/
N#Cc1c(-n2ncnc2-c2ccc(F)cc2)sc2c1CCCCC2	-15%	-4%	i	69*
Cc1ccc(C(=O)NCCc2csc(-c3cccc(F)c3)n2)cc1C	-28%	-5%	i	61*
CCOC(=O)c1c(NC(=O)/C=C/c2ccc(Cl)cc2)sc2c1CCC(C)C2 (configuration not stated)	9%	i	i	79*
Cc1cc(C)c(S(=O)(=O)n2cc(C)cc2C)c(C)c1	9%	/	/	/
CC(C)(C)Nc1nc2cc(Cl)c(Cl)cc2nc1S(C)(=O)=O	-5%	/	/	/
O=C(NCc1ccc(Cl)cc1Cl)c1cccc(N2CCCS2(=O)=O)c1	0%	-16%	i	62*
CCOc1cc(CNCCSc2nnnn2C)cc(Cl)c1OCc1ccc(Cl)cc1	?	?	i	26
COc1cc(CNc2ccc3[nH]c(=O)[nH]c3c2)cc(Cl)c1OCc1ccc(F)cc1	35µM*	-13%	i	-2
Cc1ccc([N+](=O)[O-])cc1S(=O)(=O)N(C)N=Cc1cnc2ccc(Br)cn12	-3%[53.3 µM]	24%	/	/
COc1ccc(-n2c(SCC(=O)N3CCCc4ccccc43)nc3c([nH]c4ccccc43)c2=O)cc1	4%	i	i	35
O=C(Nc1cccc(C(F)(F)F)c1)C1CCN(c2nnc(-n3cccc3)s2)CC1	-6%	-2%	i	94*
Cc1ccccc1-c1ncnn1-c1sc2c(c1C#N)CCCCC2	-19%	-5%	i	106*
C=C1CC23CC1CCC2C12OC(=O)C(C)(CCC1O)C2C3C(=O)O (configuration not stated)	2%[53.3 µM]	/	/	/
Cc1ccc(C)c(N(C)C(=O)Cc2c(C(=O)O)[nH]c3ccc(Cl)cc23)c1	-18%	i	i	70*
CCn1c(=O)cc(OCC(=O)NCc2ccccc2OC)c2ccccc21	-14%	i	i	118*
COc1ccc(-c2nnc(SCC(=O)Nc3ccc(C)c(C)c3)s2)cc1	6%	8%	i	115*
C=C1C(=O)OC[C@@H]1C/C=C(\C)CC1CC(C)C(=O)O1 (some centres not stated)	6%	/	/	/
COc1ccc(-n2c(SCC(=O)N3CCc4ccccc43)nc3c([nH]c4ccccc43)c2=O)cc1	2%	i	i	110*
SMILES	FH mod	SKOV3 invasion	GALC G270D act	DRV1 agonist
C#CCN(Cc1cc2c(=O)n(C)c(CN3CCN(C)CC3)nc2cc1Cl)c1ccc(C(=O)NCc2cccnc2)cc1	5%	/	/	/
CCCCNC(=O)c1ccc(-c2nc(CS(=O)(=O)c3ccc(C)cc3)c(C)o2)cc1	-11%	0%	i	69*
O=C(c1ccc(F)cc1)C1CCN(CCn2c(=S)[nH]c3ccccc3c2=O)CC1	6%[53.3 µM]	/	i	68*
CCN=C1N[C@@H]2[C@@H](O)[C@H](O)[C@@H](CO)O[C@@H]2S1	7%	/	/	/
CCS(=O)(=O)c1ncc(Cl)c(C(=O)NCc2ccccc2)n1	-19%	10µM*	i	-13
C#Cc1cccc(Nc2ncnc3cc4c(cc23)OCCOCCOCCO4)c1	-4%	/	/	/
COc1ccc(Nc2nc3ccccc3nc2NS(=O)(=O)c2ccc(C)cc2)c(OC)c1	-4%	-9%	i	-9
C=CC(=O)N1CCN(C(=O)CNc2cc(I)c(Cl)cc2O)CC1	-7%	/	/	/
O=c1cc(-c2ccccc2)oc2ccccc12	-15%	/	i	62*
CN(C)CCNc1ncnc2c1cnn2-c1cccc(Cl)c1	-6%	6%	i	87*
Cc1c(Cl)cccc1-c1ccc(C(=O)Nc2ccc(F)cc2)o1	-20%	-21%	i	61*
CC(C)(O)c1ccc2c(c1)C(O)C[C@H]1[C@](C)(C(=O)O)CCC[C@]21C (some centres not stated)	-1%[53.3 µM]	/	/	/
Cn1c(=O)n(C)c2cc(N3CCOCC3)c(NS(=O)(=O)c3cccc(C#N)c3)cc21	16µM*	0%	i	-15
Oc1ccc2nc(CN3CCC(Cc4ccccc4F)CC3)[nH]c2c1	-7%	/	/	/
COc1ccc2c(C)c(CCC(=O)NCCc3ccc(Cl)cc3)c(=O)oc2c1	/	i	/	108*
COc1ccc(-c2c(C)nn3c(NCCN4CCOCC4)cc(C)nc23)cc1OC	0%	/	/	/
COc1ccccc1C(=O)Nc1ccccc1C(=O)OCc1cc(=O)n2c(C)csc2n1	-21%	i	i	-8
O=C(CSc1cn(CCNC(=O)c2c(F)cccc2F)c2ccccc12)Nc1ccc2c(c1)OCCO2	1%	i	i	68*
CCNC(=O)[C@@H]1CCCN1C(=O)[C@H](CCCN=C(N)N)NC(=O)[C@H](CC(C)C)NC(=O)[C@@H](C)NC(=O)[C@H](Cc1ccc(O)cc1)NC(=O)[C@H](CO)NC(=O)[C@H](Cc1c[nH]c2ccccc12)NC(=O)[C@H](Cc1cnc[nH]1)NC(=O)[C@@H]1CCC(=O)N1	5%[53.3 µM]	/	/	/
Cc1ccc2ccc3cc(C(=O)Nc4ccc(C)c(F)c4)nc3c2[nH]1	-3%	-6%	i	60*
C[C@H]1O[C@@H](O[C@H]2CC[C@@]3(C)[C@H](CC[C@@H]4[C@@H]3C[C@@H](O)[C@]3(C)[C@@H](C5=CC(=O)OC5)CC[C@]43O)C2)C[C@H](O)[C@@H]1O[C@H]1C[C@H](O)[C@H](O[C@H]2C[C@H](O)[C@H](O[C@@H]3O[C@H](CO)[C@@H](O)[C@H](O)[C@H]3O)[C@@H](C)O2)[C@@H](C)O1	-1%[53.3 µM]	/	i	76*
